Records with an inconclusive call do not appear. Entries that show only a call come without a potency. Active and inactive are the calls of the source. Calls follow the shape of the dose curve; as a rule, active = well fitted activation curve with a large enough effect in the main read-out, with a control signal flat (not every such curve was filed as active); inconclusive = small, poorly fitted or top-dose-only effect, or effect the other way, or a change in a side signal; inactive = flat fitted curve, though single readings scatter.
target: 3',5'-cyclic-AMP phosphodiesterase 4B (Homo sapiens) (UniProt Q07343); assay: qHTS Assay for Inhibitors of PDE-IV (AID 607); conditions: HEK293 ACTOne CNG channel cells, membrane potential fluorescence; series mostly up to 22.9 µM
Description: NIH Chemical Genomics Center [NCGC]
NIH Molecular Libraries Screening Centers Network [MLSCN]
The cyclic nucleotide phosphodiesterases (PDEs) are proteins that catalyze hydrolysis of 3', 5'-cyclic nucleotides, such as cyclic adenosine monophosphate (cAMP) and cyclic guanosine monophosphate (cGMP), to their corresponding 5'-nucleotide monophosphates. These enzymes play an important role in controlling cellular concentrations of cyclic nucleotides and have a central role in a variety of intracellular signaling events. cAMP PDEs are emerging as a promising class of drug targets in asthma and cardiovascular disease therapeutic areas.
There are no commercially available cell-based screening assays for PDE inhibitors: currently biochemical assays are done using pure substrates (cAMP or cGMP) and purified recombinant PDE enzymes. As with other biochemical screens on intracellular targets, false positives and false negatives may result from issues involving cell membrane permeability, cellular metabolism, and the like.
Here we report the development of a cell-based screening assay for cAMP phosphodiesterase (PDE) inhibitors. The assay is based on the BD ACTOne# technology (BD Biosciences) which utilizes a modified cyclic nucleotide-gated channel (CNG) to monitor intracellular cAMP changes in live cells. The CNG channel is localized on the plasma membrane, and opens when the intracellular cAMP level increases, resulting in ion flux and cell membrane depolarization. The influx of cations through the CNG channel can be quantified using membrane potential (MP) dyes. We modified the BD ACTOne technology to allow the detection of PDE inhibitors, and performed an inhibitor screen for PDE-IV, which is expressed endogenously in HEK293 cells. We optimized this assay in homogeneous 1536-well plate assay format for high throughput screening.
NCGC Assay Protocol Summary:
The medium contained 10% FBS (Invitrogen), 2 mM L-glutamine, and 250 ug/ml G418 (Cellgro) and 1 ug/ml puromycin (Clontech). ACTOneTM parental cells (BD Biosciences) were maintained in the same medium without puromycin.
The activity of the CNG channel was measured by BD ACTOneTM membrane potential dye kit (BD Biosciences). Forskolin, a positive control for cAMP activation and RO 20-1724, a PDE inhibitor, were both purchased from Sigma and solublized in DMSO.
Sequence,Parameter,Value,Description
1,Reagent,3 uL,1000 cells/well 1536 TC treated Black plate
3,Compound,0.5 uL,Kalypsys dispense RO 20-1724 100 uM final [A]
4,Reagent,3 uL,BD membrane potential dye
6,Compound,23 nL,Final concentration was 0.7nM to 22.9uM
8,Detector,EX 535 / EM 590 [B],Envision
Footnotes: [A] The stock 2 mM RO 20-1724 PDE inhibitor was made in 10 % DMSO. Parental cell line received 10 uM forskolin + 100 uM RO. [B] Envsion settings: Bottom Excitation 535/20 nm top emission 590/20, gain of 150 and 5 flashes per well.
Keywords: PDE, PDE-IV, cytotoxicity, flourescence, MLSMR, MLSCN, NIH Roadmap, qHTS, NCGC

Chain of 3',5'-cyclic-AMP phosphodiesterase 4B (Homo sapiens) (Q07343 whole entry, looked up): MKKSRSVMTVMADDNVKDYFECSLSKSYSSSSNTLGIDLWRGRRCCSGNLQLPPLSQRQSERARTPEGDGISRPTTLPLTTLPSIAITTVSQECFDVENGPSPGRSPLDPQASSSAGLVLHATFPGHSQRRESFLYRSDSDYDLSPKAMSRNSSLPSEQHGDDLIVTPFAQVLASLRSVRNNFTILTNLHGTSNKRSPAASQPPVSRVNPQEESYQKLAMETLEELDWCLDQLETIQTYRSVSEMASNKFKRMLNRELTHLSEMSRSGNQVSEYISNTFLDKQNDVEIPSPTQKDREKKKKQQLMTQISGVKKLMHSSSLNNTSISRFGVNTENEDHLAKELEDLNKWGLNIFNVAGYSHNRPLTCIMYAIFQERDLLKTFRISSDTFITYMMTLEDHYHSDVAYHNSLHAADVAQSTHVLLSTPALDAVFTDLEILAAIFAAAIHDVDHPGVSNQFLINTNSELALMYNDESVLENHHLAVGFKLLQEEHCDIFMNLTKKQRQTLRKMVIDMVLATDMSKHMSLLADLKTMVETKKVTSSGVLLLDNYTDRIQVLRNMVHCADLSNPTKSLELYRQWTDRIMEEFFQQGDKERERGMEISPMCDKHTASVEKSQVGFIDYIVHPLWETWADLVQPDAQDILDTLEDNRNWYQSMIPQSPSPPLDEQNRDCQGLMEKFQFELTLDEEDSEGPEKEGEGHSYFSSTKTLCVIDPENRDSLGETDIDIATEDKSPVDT

Row | Compound | Potency
1 | COc1cc2c3cc1Oc1cc(ccc1O)C[C@@H]1c4c(cc(OC)c(O)c4Oc4cccc(c4)C[C@H]3N(C)CC2)CC[N+]1(C)C | inactive
2 | COc1ccc(NC(=O)N2CCC3(CC2)CCN(C(=O)Oc2ccccc2)CC3)cc1 | inactive
3 | O=C(c1ccncc1)N1CCC[C@@]2(CCN(Cc3nccs3)C2)C1 | inactive
4 | CC(C)CN1CC2(CCN(C(=O)c3ccncc3)CC2)C1 | inactive
5 | O=C1C=C2C=C[C@H]3C[C@@]2(O1)[C@H]1CCCCN31 | inactive
6 | O=C(Nc1ccccc1)N1CCCC2(CCN(C(=O)Oc3ccccc3)CC2)C1 | inactive
7 | C[C@H]1CC[C@@]2(NC1)O[C@@H]1C[C@H]3[C@@H]4CC=C5C[C@@H](O)CC[C@]5(C)[C@@H]4CC[C@]3(C)[C@@H]1[C@@H]2C | inactive
8 | Oc1ccc2c3c1O[C@H]1[C@@H](O)CC[C@]4(O)[C@H](C2)N(CC2CCC2)CC[C@@]314 | inactive
9 | CC(=O)N[C@@H]1CCSC1=O | inactive
10 | CCN[C@]1(c2cccs2)CCCCC1=O | inactive
11 | CCC[C@@](C)(COC(N)=O)COC(=O)NC(C)C | inactive
12 | CN1CC[C@]2(C)c3cc(O)ccc3N(C)[C@@H]12 | inactive
13 | CCN1C[C@@]2(COC)CC[C@H](O)[C@@]34[C@@H]2C[C@@H]([C@@H]13)[C@]1(O)C[C@@H](OC)C2C[C@H]4[C@H]1[C@H]2OC(C)=O | inactive
14 | CN1CCC2(CC1)CCN(C(=O)Oc1ccccc1)CC2 | inactive
15 | COc1ccc2c(c1OC)C(=O)O[C@H]2[C@H]1c2cc3c(cc2CCN1C)OCO3 | inactive
16 | COC(=O)N1CCC2(CCCN(C)C2)CC1 | inactive
17 | CN1CCCC2(CCN(C(=O)c3csnn3)CC2)C1 | inactive
18 | COC(=O)N1CCC2(CCN(CC(C)C)CC2)CC1 | inactive
19 | C[C@H]1[C@@H](O)[C@@H](C)/C=C\C=CCC\C=C/C=C\C=C/C=C[C@@H](O[C@H]2O[C@@H](C)[C@@H](O)[C@@H](N)[C@@H]2O)C[C@@H]2O[C@@](O)(C[C@@H](O)[C@H]2C(=O)O)C[C@@H](O)[C@@H](O)CC[C@@H](O)C[C@@H](O)C[C@@H](O)CC(=O)O[C@H]1C | inactive
20 | CN1[C@@H]2CC[C@H]1CC(O)C2 (stereo not given in full) | inactive

Row | Compound | Potency
21 | O=C(Oc1ccccc1)N1CCC2(CCCN(C(c3ccccc3)c3ccccc3)C2)CC1 | inactive
22 | COc1ccc(NC(=O)N2CC3(CCN(C(=O)Oc4ccccc4)CC3)C2)cc1 | inactive
23 | c1csc(CN2CCC3(CCNCC3)CC2)n1 | inactive
24 | COP(=O)(OC)[C@@H](O)C(Cl)(Cl)Cl | inactive
25 | CN1CC[C@@]2(CCCN(C(=O)c3ccncc3)C2)C1 | inactive
26 | c1cnc(N2CCCC3(CCNCC3)C2)nc1 | inactive
27 | CC(C)NC(=O)N1CCC2(CC1)CCN(C(=O)Oc1ccccc1)CC2 | inactive
28 | CN1C(=O)CCS(=O)(=O)[C@@H]1c1ccc(Cl)cc1 | inactive
29 | C[C@H]1C(=O)O[C@@H]2CCN3CC=C(COC(=O)[C@@](C)(O)[C@@]1(C)O)[C@H]23 | inactive
30 | CCN1C[C@]2(C)CC[C@H](OC)[C@@]34[C@@H]2[C@H](OC(C)=O)[C@]2(OCO[C@@]25C[C@@H](OC)[C@@H]2C[C@@]3(O)[C@H]5[C@@H]2OC)[C@H]14 | inactive
31 | C[C@@]12CC(=O)[C@H]3[C@@H](CCC4=CC(=O)CC[C@]43C)[C@H]1CCC2=O | inactive
32 | O=C(Oc1ccccc1)N1CCC2(CC1)CN(Cc1ccncc1)C2 | inactive
33 | COc1cc(C(=O)OC2C[C@H]3CC[C@@H](C2)N3C)ccc1O (stereo not given in full) | inactive
34 | C(#CCN1CCCC1)CN1CCCC1 | inactive
35 | O=C(c1ccncc1)N1CCC2(CC1)CN(Cc1ccccc1)C2 | inactive
36 | C#C[C@@]1(O)CC[C@@H]2[C@@H]3CCC4=CC(=O)CC[C@@]4(C)[C@H]3CC[C@]21C | inactive
37 | c1cnc(N2CCC3(CCNCC3)CC2)nc1 | inactive
38 | O=c1ccc2cc(O[C@H]3O[C@@H](CO)[C@@H](O)[C@@H](O)[C@@H]3O)c(O)cc2o1 | inactive
39 | c1ccc(CN2CCC3(CCNCC3)CC2)cc1 | inactive
40 | C[N+]1([O-])[C@@H]2CC(OC(=O)[C@@H](CO)c3ccccc3)C[C@@H]1[C@H]1O[C@H]12 (stereo not given in full) | inactive
